In all, about 4,100 sequences were measured (“relative CpG methylation activity (normalised to average over all NNNCGNNN flanks)”: median about 0.94, highest 2% from about 1.9 on). What follows is part of a selection rich in the highest values, with near analogues and random picks from the rest.
target: DNMT3B catalytic domain (mouse) (UniProt O88509); test: relative CpG methylation activity (normalised to average over all NNNCGNNN flanks) (relative (1 = mean)); higher = more methylation of the central CpG; details: system: in vitro, murine catalytic domain; CpG state: hemimethylated substrate pool; residues: 558-859
Description: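 Deep enzymology: a pool of dsDNA substrates with a central CpG flanked by 10 random nucleotides on each side was methylated by the murine DNMT3A or DNMT3B catalytic domain (0.8 mM SAM, 37 °C, 60 min). Methylation was then read out by hairpin ligation, bisulfite conversion and NGS. Values are the average methylation of each NNNCGNNN context (±3 flanks; the outer flanks are random and averaged over), normalised to the overall mean, so 1 = average activity.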

Sequence of DNMT3B catalytic domain (mouse) (O88509 558-859): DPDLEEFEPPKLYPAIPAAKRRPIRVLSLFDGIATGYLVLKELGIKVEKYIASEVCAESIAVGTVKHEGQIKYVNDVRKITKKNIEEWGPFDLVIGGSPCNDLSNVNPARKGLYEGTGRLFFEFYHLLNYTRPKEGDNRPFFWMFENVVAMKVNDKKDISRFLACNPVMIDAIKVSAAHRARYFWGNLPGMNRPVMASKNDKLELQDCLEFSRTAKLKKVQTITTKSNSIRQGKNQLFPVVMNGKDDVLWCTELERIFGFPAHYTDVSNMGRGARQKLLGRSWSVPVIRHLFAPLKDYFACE

Sequence | relative CpG methylation activity
CAGCGCTG | 0.635
GTGCGCGT | 0.649
TCCCGGCG | 1.87
CTTCGGCT | 1.9
GTCCGTCT | 0.827
CCTCGATT | 1.35
CGGCGCTA | 0.358
GCACGGCA | 1.79
CTGCGTCA | 0.944
GTACGAGC | 1.83
TTTCGGCA | 1.69
CTACGAGA | 1.96
CCTCGCCA | 1.05
CTTCGGGT | 1.33
GTGCGTCA | 0.799
AATCGTTC | 0.607
ATCCGAAC | 1.63
TCACGGCT | 1.83
GTACGATA | 1.73
TCCCGCCG | 0.883
CATCGCTA | 0.882
CAACGGCA | 1.74
ATACGGGC | 1.93
GTACGGTC | 1.87
CTACGGAG | 1.52

Sequence | relative CpG methylation activity
TCTCGGCT | 1.8
CTACGAAC | 1.91
GTACGCCT | 1.73
AAGCGTTT | 0.413
ATTCGAGA | 1.83
ATTCGCAG | 0.453
TTACGGGT | 1.83
CTACGGAA | 1.68
CTACGCTC | 1.91
CGGCGAAG | 0.694
CTCCGCGT | 0.717
AGTCGTGG | 0.341
GCACGCTA | 0.861
TTTCGGGA | 1.79
TCACGACC | 1.17
AAACGGCG | 1.68
ATACGCCC | 1.69
TTCCGGTT | 2.2
CATCGATC | 1.81
TTGCGGCT | 1.95
CAACGATG | 1.43
TTCCGATT | 1.75
ACCCGGCT | 1.67
GTTCGCAA | 0.436
GAGCGTAT | 0.648

Sequence | relative CpG methylation activity
CGACGTGC | 0.674
ATACGGCA | 2.11
CCCCGAGC | 1.93
GTACGTAC | 1.42
GATCGTTG | 0.455
GTACGATC | 1.73
TAGCGGGG | 0.665
TACCGGCC | 1.52
GTCCGATC | 1.77
CTACGATC | 1.92
TAACGATA | 1.81
ACGCGATT | 1.09
AAACGGCA | 1.91
TTACGGAA | 1.64
CCCCGGCT | 2.05
AGGCGATC | 1.05
AGGCGCGA | 0.281
ATCCGAGT | 1.37
GTACGGGC | 1.63
ACACGGCG | 1.6
GTACGATT | 1.75
AAACGGCC | 1.76
GTACGGGT | 1.85
CTTCGAGG | 1.65
TCTCGAGC | 1.53

Sequence | relative CpG methylation activity
CTTCGGCA | 1.97
ACACGGCT | 1.89
TTACGTAT | 1.19
GCGCGCCA | 0.631
TCTCGGTT | 0.917
TTCCGATG | 1.47
TTCCGAAT | 1.58
TTACGAGG | 1.8
TTCCGAGA | 1.6
CTACGATA | 1.97
TTACGATA | 1.94
TTACGGGA | 1.92
CACCGTAT | 0.274
CGACGTAA | 0.604
AATCGGCC | 1.88
CTACGATG | 1.83
AAACGCGG | 1.24
CTCCGAGT | 1.99
GATCGAAC | 1.16
GACCGTTT | 0.177
TACCGCTA | 0.483
TTACGGTG | 1.52
TCCCGTTA | 0.532
CAACGGCT | 1.92
GCCCGGCT | 1.4

Sequence | relative CpG methylation activity
TCTCGAGT | 1.45
GCCCGACG | 1.16
AGTCGTCA | 0.379
ACGCGTGA | 0.523
TATCGAGG | 1.5
GTACGACT | 1.46
CAACGATA | 1.77
GGCCGAGC | 1.53
TGACGGCA | 1.53
TCACGAGG | 1.7
TTCCGATC | 2.31
AAACGTTA | 0.806
ACACGCTG | 1.11
CTACGGGT | 1.94
TTACGTAC | 1.95
GAACGCGG | 0.853
TGACGCCT | 1.11
GCACGGCC | 1.77
CACCGCGT | 0.402
ATACGAGG | 1.72
CTCCGGTT | 1.72
CAACGCGA | 0.965
CTACGGGA | 1.91
TGTCGCCC | 0.734
CCTCGGAC | 1.14

Sequence | relative CpG methylation activity
TATCGGCG | 1.79
AGGCGTCT | 0.521
GCTCGATG | 1
ATACGTCC | 1.54
ACCCGAGC | 1.75
GTGCGAAA | 1.05
TTTCGATA | 1.81
CAGCGGTG | 0.603
ATCCGTCC | 1.35
CTACGGTT | 1.76
GTTCGGGT | 1.37
GTTCGTGA | 0.411
CTACGAGT | 1.96
TGACGGCG | 1.63
CCCCGGCG | 1.95
TTACGGCA | 2.04
ATTCGAAC | 1.69
CAACGAGT | 1.47
CAACGAGA | 1.94
CTACGGAC | 1.64
ACCCGCGA | 0.371
ATGCGGAC | 0.76
CGACGGCA | 1.82
CATCGGCA | 1.83
TGGCGTGT | 0.0208

Sequence | relative CpG methylation activity
AGACGGTA | 1.16
AGTCGATC | 1.7
GAACGGCA | 1.84
GTACGGCT | 1.56
CTGCGCCA | 1.17
CCACGATA | 1.7
CCACGGGA | 1.42
TCTCGAGA | 1.96
CGCCGTAG | 0.147
ATCCGGCG | 1.82
ATACGGGA | 1.66
TAACGAGA | 1.72
GACCGGCT | 1.19
AACCGTCC | 0.606
ATCCGAGC | 1.68
TTACGGAC | 1.85
GCACGCTG | 0.98
ACACGGGC | 1.54
GCACGTGG | 0.497
AAACGCGC | 1.46
GTACGGGA | 1.73
CTACGGCG | 2.04
CCACGGCG | 1.86
CTCCGGCC | 1.94
GTACGGCG | 2.05

Sequence | relative CpG methylation activity
TCCCGGCT | 1.95
TAGCGCCT | 0.72
ATACGATC | 2.12
TACCGCGG | 0.374
TTGCGAAG | 0.966
CTACGGGG | 1.9
CTGCGGCC | 1.22
AGCCGAAA | 0.798
GGCCGTGG | 0.0382
TGACGAGT | 1.21
CTTCGAAA | 1.57
AGTCGGTG | 0.863
CTTCGGGC | 2.18
CTCCGGTC | 1.8
CGTCGTGT | 0.248
ATCCGAGA | 1.4
ACACGATC | 1.75
ACTCGGCC | 1.62
CGCCGTAC | 0.561
ATACGAGC | 1.87
TCACGGCA | 1.82
ATTCGGCT | 1.69
CTCCGAGC | 2.06
ATACGGGG | 1.61
GGCCGCGC | 0.361

Sequence | relative CpG methylation activity
TCTCGGCC | 1.96
GCTCGTCA | 0.561
TTACGTTG | 1.29
TTCCGAGC | 1.9
TTACGAGC | 2.09
ATACGGAA | 1.32
CTACGAAT | 1.56
ATTCGGCG | 1.77
CGTCGATA | 1.84
TTACGTCT | 1.64
AAGCGTGC | 0.448
CTGCGGAA | 0.922
CCCCGAGG | 1.5
ATTCGAGG | 1.29
TCTCGCGG | 0.647
TCACGGCG | 1.89
CTACGGGC | 1.75
ATACGATT | 1.74
CCACGGCT | 1.89
CTACGCTA | 1.47
TTACGAAC | 1.96
TTCCGGCC | 1.67
CTCCGAGA | 1.73
GTACGGAC | 1.51
AGTCGGCC | 1.69

Sequence | relative CpG methylation activity
AAGCGTTC | 0.586
CAGCGACC | 0.972
CCACGGCA | 1.74
CATCGTCC | 0.944
CATCGCGG | 0.514
CAACGATC | 1.94
ACACGATA | 1.75
CTACGAAG | 1.6
GTCCGGGC | 1.53
TATCGGCC | 2.01
ACGCGTAG | 0.632
CGACGGGG | 0.808
GGACGCGG | 0.51
TTCCGGTC | 2.04
CTACGAGG | 1.68
TCACGAGT | 1.49
CAGCGACA | 0.777
TCACGAGA | 1.96
ATACGGCT | 1.89
AATCGGCA | 1.74
GGTCGATT | 1.49
GTACGGAG | 1.39
TGACGGAT | 0.829
GTACGGTG | 1.48
ACGCGTGG | 0.317

Sequence | relative CpG methylation activity
CTACGCCA | 1.78
CCTCGGTT | 1.13
CCTCGAGT | 1.5
TTCCGAAG | 1.32
TATCGGCA | 1.95
GTCCGTAT | 0.661
TGCCGGGG | 0.469
CTACGACT | 1.92
ATACGATA | 2.03
ATACGGCC | 2.01
ACTCGGCG | 1.6
CACCGGCC | 1.34
TTACGATG | 1.53
TACCGCTG | 0.389
ACTCGGCA | 1.42
TTCCGGGC | 1.7
ATACGAGA | 1.82
TTTCGGCT | 2.04
AGTCGACA | 1.24
ACGCGTTC | 0.658
ATCCGGCC | 1.48
CGACGGCG | 1.93
ACCCGATT | 1.41
ATACGGAG | 1.21
GTTCGGCA | 1.88

Sequence | relative CpG methylation activity
CTACGGCA | 2.23
CCTCGAAT | 1.3
TATCGGAA | 0.708
ATGCGGCT | 1.55
CTACGAGC | 2.12
AGTCGGCA | 2.11
CTCCGGCA | 1.88
AGTCGGGT | 1.16
AGACGGCG | 1.94
TTCCGAAC | 1.89
CTTCGGCG | 1.67
AAACGAGA | 1.9
CAACGAGC | 1.74
GAACGAGA | 1.76
GCTCGCCC | 0.844
TCACGGCC | 1.74
ACGCGTTG | 0.312
ATTCGGCC | 2.04
ATCCGCCG | 0.929
GAACGGCG | 1.53
GAACGTGC | 1.03
CTACGGTC | 1.85
ATACGGCG | 2.11
CAACGGCC | 1.93
TTTCGGGT | 2.02

Sequence | relative CpG methylation activity
GTGCGGGT | 1.3
GTACGGTA | 1.61
GTCCGATG | 1.16
GTACGGGG | 1.6
ACACGGCA | 1.89
AGTCGGAT | 0.542
TCGCGGAC | 0.818
GGCCGACT | 0.91
AGCCGAGC | 1.24
GTACGCGT | 1.4
CCCCGGCA | 1.72
TATCGGAT | 1.18
GTACGGCC | 1.9
CTACGACC | 1.82
CTGCGCTG | 0.95
ATTCGGGC | 1.72
TAGCGGTC | 1.12
AAACGAAA | 1.58
GTTCGTAC | 1.18
GTTCGGCT | 1.75
ATACGGTG | 1.75
TCACGCTT | 1.36
TTTCGGCG | 1.79
TTACGGTA | 2.02
TTACGGCT | 1.98

Sequence | relative CpG methylation activity
CATCGGCT | 1.78
AGTCGGCT | 1.79
CAACGGGG | 1.39
ATTCGTTC | 0.876
CTACGGTA | 1.81
CGCCGGTC | 1.23
TTTCGGCC | 1.65
ATACGAAT | 1.64
TACCGTGT | 0.198
GTACGAGT | 1.48
TTACGAGT | 1.74
TTCCGGCG | 2.04
TTACGATC | 2.01
CTTCGAAC | 1.98
CTACGGCT | 2.28
TTCCGGCT | 1.61
CCACGGCC | 1.7
CTCCGGGC | 2.05
TTTCGATC | 1.95
TTACGGCC | 1.97
ACCCGGTT | 1.29
CCCCGTTA | 0.69
ATACGGTA | 1.64
TCCCGGCA | 1.62
TTCCGAGG | 1.42

Reference: the supplement of paper PMC7335073
